For 7 molecules, Potency and outcome results are on record in PubChem BioAssay (Tox21).

A short description of experiment [1]: qHTS assay to identify aromatase inhibitors - cell viability counter screen (AID 743084).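 Further: cells stimulated with testosterone during compound exposure; nearly all actives have a fitted effect of over 55% in size.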 On the technique in general: qHTS replaces the single test concentration by a dilution series.
The target of experiment [2] is Aryl hydrocarbon receptor (Homo sapiens) (UniProt P35869). Kind of experiment: qHTS assay to identify small molecule that activate the aryl hydrocarbon receptor (AhR) signaling pathway (AID 743085).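 Further: HG2L7.5c1 human HepG2 liver cells with stably integrated DRE-driven firefly reporter; series mostly up to about 70 µM; nearly all actives have a fitted effect of over 15% in size.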 The gist of the method:
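A multiplexed format paired cell viability (CellTiter-Fluor fluorescence) with AhR-dependent luciferase output (ONE-Glo luminescence) in the same wells of HepG2 DRE-luc cells after 24 h compound exposure at 37C.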

A short description of experiment [3]: qHTS assay to identify small molecule that activate the aryl hydrocarbon receptor (AhR) signaling pathway - cell viability counter screen (AID 743086).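 Further: HepG2 liver cells carrying the AhR DRE luciferase reporter; series mostly up to about 70 µM; nearly all actives have a fitted effect of over 45% in size.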 The gist of the method:
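Cytotoxicity counter screen: CellTiter-Fluor signal (30 min, 37 C) in 4000 HepG2 cells/well carrying the DRE-luciferase reporter, following 24 h compound exposure at 37 C.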

Experiment [4] in a line: qHTS assay to identify small molecule antagonists of the peroxisome proliferator-activated receptor gamma (PPARg) signaling pathway - cell viability counter screen (AID 743194). Further: nearly all actives have a fitted effect of over 55% in size. Summed up: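 Viability was measured as CellTiter-Glo luminescence in GeneBLAzer PPARg UAS-bla HEK293H cells. These cells had been exposed 17 h at 37 C to compounds together with rosiglitazone at 50 nM final, with the beta-lactamase readout taken in the same wells.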

The nature of experiment [5]: qHTS assay for small molecule agonists of the antioxidant response element (ARE) signaling pathway - cell viability counter screen (AID 743203; calls by dose curve; further: nearly all actives have a fitted effect of over 55% in size). The gist of the method:
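Compounds in DMSO were pinned onto ARE-bla HepG2 cells plated 5 hrs earlier at 2,000 cells/well. Sixteen hours later at 37C/5% CO2, CellTiter-Glo was added and luminescence measured after 30 min at room temperature.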

A short description of experiment [6]: qHTS assay for small molecule activators of the heat shock response signaling pathway - cell viability counter screen (AID 743209). Further: nearly all actives have a fitted effect of over 50% in size. Summed up: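 Counter screen for cytotoxicity in HeLa HSE-bla reporter cells. Treatment was 5 h at 37 C; viability was detected by luminescent ATP assay (CellTiter-Glo) in the same wells as the beta-lactamase read.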
Experiment [7] is described as follows: qHTS assay for small molecule activators of the heat shock response signaling pathway (AID 743210; active means well fitted activation curve with a large enough effect in the signal ratio in the repeat runs, with a control signal flat, not every such curve was filed as active; the % refers to the signal ratio;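 further: HeLa cells with beta-lactamase reporter driven by heat shock elements; series mostly up to about 63 µM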). The gist of the method: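 HeLa HSE-bla cells, overnight plating; cpd in DMSO 5 h, 37 C; LiveBLAzer B/G FRET substrate 2.5 h RT; fluorescence intensity read.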
A short description of experiment [8]: qHTS assay to identify small molecule agonists of the peroxisome proliferator-activated receptor delta (PPARd) signaling pathway - cell viability counter screen (AID 743211). Further: nearly all actives have a fitted effect of over 55% in size. Summed up: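 Tox21 library compounds, delivered in DMSO, were incubated 17 h with PPARd-bla HEK293H cells; cytotoxicity was taken from CellTiter-Glo luminescence read 30 min after reagent addition.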

The target in experiment [9] is Peroxisome proliferator-activated receptor delta (Homo sapiens) (UniProt Q03181). The experiment in a line: qHTS assay to identify small molecule agonists of the peroxisome proliferator-activated receptor delta (PPARd) signaling pathway (AID 743212; calls by dose curve). Summed up: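 HEK293H PPARd-bla cells; 5 h preincubation 37 C/5% CO2; compound (DMSO) 37 C; LiveBLAzer B/G FRET substrate 2 h RT; fluorescence intensity.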
Sequence of Peroxisome proliferator-activated receptor delta (Homo sapiens) (Q03181 whole entry, looked up): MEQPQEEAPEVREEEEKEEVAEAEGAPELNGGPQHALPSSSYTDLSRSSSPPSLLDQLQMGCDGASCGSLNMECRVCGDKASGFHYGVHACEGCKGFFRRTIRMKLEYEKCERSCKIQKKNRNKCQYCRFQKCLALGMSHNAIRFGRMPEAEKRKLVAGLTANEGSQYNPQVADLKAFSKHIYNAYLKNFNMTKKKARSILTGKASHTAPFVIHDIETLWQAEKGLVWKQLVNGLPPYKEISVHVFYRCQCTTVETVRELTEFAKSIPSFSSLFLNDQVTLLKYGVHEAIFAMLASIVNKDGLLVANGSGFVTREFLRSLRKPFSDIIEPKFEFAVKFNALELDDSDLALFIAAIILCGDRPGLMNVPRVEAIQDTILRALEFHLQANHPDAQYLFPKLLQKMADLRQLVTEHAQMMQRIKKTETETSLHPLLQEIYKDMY

The nature of experiment [10]: qHTS assay to identify small molecule antagonists of the peroxisome proliferator-activated receptor delta (PPARd) signaling pathway - cell viability counter screen (AID 743213). Further: nearly all actives have a fitted effect of over 50% in size. Summed up: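 Viability counter-screen, qHTS format: PPARd-bla HEK293H, L165041 300 nM final, 17 h compound exposure at 37 C, CellTiter-Glo luminescence after 30 min RT.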
Experiment [11] can be described thus: qHTS assay to identify small molecule agonists of the farnesoid-X-receptor (FXR) signaling pathway - cell viability counter screen (AID 743218). Further: nearly all actives have a fitted effect of over 45% in size. Summed up: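 After 16 h at 37 C with test compounds, FXR-bla HEK 293T cells were given LiveBLAzer B/G substrate for 2 h at RT and then CellTiter-Glo; luminescence was taken after 30 min.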
Experiment [12] can be described thus: qHTS assay to identify small molecule antagonists of the farnesoid-X-receptor (FXR) signaling pathway - cell viability counter screen (AID 743221; active means well fitted cell-killing curve with a large enough effect in the repeat runs, not every such curve was filed as active; further: nearly all actives have a fitted effect of over 50% in size). Summed up:
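Cytotoxicity is taken from ATP luminescence (CellTiter-Glo, 30 min, room temperature) in FXR-bla HEK 293T cells previously incubated 16 h at 37 C with compound and chenodeoxycholic acid at 50 uM final.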

For experiment [13], the target named is Peroxisome proliferator-activated receptor gamma (Homo sapiens) (UniProt P37231). Kind of experiment: qHTS assay to identify small molecule agonists of the peroxisome proliferator-activated receptor gamma (PPARg) signaling pathway (AID 743094; active means well fitted activation curve with a large enough effect in the signal ratio in the repeat runs, not every such curve was filed as active; the % refers to the signal ratio). Summed up:
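Following 5 h plating at 37C, PPARg-bla HEK293H cells receive compound or DMSO for 17 h; fluorescence intensity is recorded after LiveBLAzer B/G loading for 1 h at room temperature.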

Experiment [14] can be described thus: qHTS assay for small molecule agonists of the antioxidant response element (ARE) signaling pathway (AID 743202; active means well fitted activation curve with a large enough effect in the signal ratio in the repeat runs, not every such curve was filed as active; the % refers to the signal ratio; further: potency means the concentration at half of the fitted maximal effect). The gist of the method:
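Quantitative high-throughput format in HepG2 cells bearing an integrated ARE-beta-lactamase reporter. Compound exposure lasted 16 h at 37 C, and fluorescence was read 2 h after adding LiveBLAzer B/G substrate at room temperature.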

The target in experiment [15] is Peroxisome proliferator-activated receptor delta (Homo sapiens) (UniProt Q03181). Kind of experiment: qHTS assay to identify small molecule antagonists of the peroxisome proliferator-activated receptor delta (PPARd) signaling pathway (AID 743215; active means well fitted inhibition curve with a large enough effect in the signal ratio in the repeat runs, not every such curve was filed as active; the % refers to the signal ratio;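 further: cells stimulated with agonist L165041 at 300 nM final during compound exposure; series mostly up to about 62 µM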). The gist of the method:
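With L165041 present at 300 nM final, compounds were incubated 17 h at 37 C on PPARd UAS-bla HEK293H cells. A FRET-based beta-lactamase substrate was then applied for 2 h at room temperature and fluorescence intensity recorded.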

Experiment [16] concerns the target Bile acid receptor (Homo sapiens) (UniProt Q96RI1). Kind of experiment: qHTS assay to identify small molecule antagonists of the farnesoid-X-receptor (FXR) signaling pathway (AID 743217; active means well fitted inhibition curve with a large enough effect in the signal ratio in the repeat runs, not every such curve was filed as active; the % refers to the signal ratio). Summed up: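 In this cell-based antagonist screen, inhibition of CDCA-driven (50 uM final) UAS-beta-lactamase expression in HEK 293T cells was measured by FRET fluorescence following 16 h compound exposure at 37 °C.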

Experiment [17] shares this target. Kind of experiment: qHTS assay to identify small molecule agonists of the farnesoid-X-receptor (FXR) signaling pathway (AID 743220; active means well fitted activation curve with a large enough effect in the signal ratio in the repeat runs, not every such curve was filed as active; the % refers to the signal ratio). The gist of the method:
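Beta-lactamase reporter under UAS control in GeneBLAzer FXR HEK 293T cells (5000/well) measured with LiveBLAzer FRET substrate after 2 h at room temperature. Compound exposure lasted 16 h at 37C.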

Experiment [18] concerns the target Peroxisome proliferator-activated receptor gamma (Homo sapiens) (UniProt P37231). The experiment in a line: qHTS assay to identify small molecule antagonists of the peroxisome proliferator-activated receptor gamma (PPARg) signaling pathway (AID 743191; calls by dose curve; further: series mostly up to about 63 µM; nearly all actives have a fitted effect of over 30% in size). The gist of the method:
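Beta-lactamase reporter under UAS control in HEK293H PPARg-bla cells; compound treatment 17 h at 37C. Read-out: fluorescence intensity after 1 h room-temperature incubation with LiveBLAzer B/G FRET substrate.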

In experiment [19] the target is Vitamin D3 receptor (Homo sapiens) (UniProt P11473). The experiment in a line: qHTS assay to identify small molecule agonists of the vitamin D receptor (VDR) signaling pathway (AID 743222; calls by dose curve). Summed up: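 VDR-bla cells were seeded, left 4 h, treated with compounds in DMSO for 16 h, incubated 2 h at RT with B/G FRET substrate, and read for fluorescence.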
Sequence of Vitamin D3 receptor (Homo sapiens) (P11473 whole entry, looked up): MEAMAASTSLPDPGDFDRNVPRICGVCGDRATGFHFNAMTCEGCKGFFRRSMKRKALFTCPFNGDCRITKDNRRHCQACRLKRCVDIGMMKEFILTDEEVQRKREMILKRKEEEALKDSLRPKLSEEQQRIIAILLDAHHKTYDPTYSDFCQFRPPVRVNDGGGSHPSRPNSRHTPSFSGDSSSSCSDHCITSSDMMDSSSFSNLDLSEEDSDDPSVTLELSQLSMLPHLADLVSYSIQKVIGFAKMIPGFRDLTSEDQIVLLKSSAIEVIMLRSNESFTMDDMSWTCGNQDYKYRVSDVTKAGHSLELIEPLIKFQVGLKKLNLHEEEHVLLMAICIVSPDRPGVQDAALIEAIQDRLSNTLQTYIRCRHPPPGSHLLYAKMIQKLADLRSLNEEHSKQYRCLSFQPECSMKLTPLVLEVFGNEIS
The target is the same in experiment [20]. The experiment in a line: qHTS assay to identify small molecule antagonists of the vitamin D receptor (VDR) signaling pathway (AID 743223; active means well fitted inhibition curve with a large enough effect in the signal ratio in the repeat runs, not every such curve was filed as active; the % refers to the signal ratio). The gist of the method:
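Quantitative HTS in VDR-bla reporter cells stimulated with 1alpha,25-dihydroxyvitamin D3, 3 nM final. Compound exposure 16 h, 37C, 5% CO2. Read-out: beta-lactamase FRET substrate fluorescence, 2 h RT.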

Records with an inconclusive call do not appear. Where a structure was tested more than once in an assay, its records may differ in their call. Active and inactive are the calls of the source. Unless noted, the call rests on the fitted dose curve; in most records, active means well fitted curve in the direction sought with a large enough effect in the repeat runs; inconclusive means weak or mixed curves; inactive means no such curve, though single readings can be large; an effect the other way counts as inactive or inconclusive.

Sequence of Bile acid receptor (Homo sapiens) (Q96RI1 whole entry, looked up): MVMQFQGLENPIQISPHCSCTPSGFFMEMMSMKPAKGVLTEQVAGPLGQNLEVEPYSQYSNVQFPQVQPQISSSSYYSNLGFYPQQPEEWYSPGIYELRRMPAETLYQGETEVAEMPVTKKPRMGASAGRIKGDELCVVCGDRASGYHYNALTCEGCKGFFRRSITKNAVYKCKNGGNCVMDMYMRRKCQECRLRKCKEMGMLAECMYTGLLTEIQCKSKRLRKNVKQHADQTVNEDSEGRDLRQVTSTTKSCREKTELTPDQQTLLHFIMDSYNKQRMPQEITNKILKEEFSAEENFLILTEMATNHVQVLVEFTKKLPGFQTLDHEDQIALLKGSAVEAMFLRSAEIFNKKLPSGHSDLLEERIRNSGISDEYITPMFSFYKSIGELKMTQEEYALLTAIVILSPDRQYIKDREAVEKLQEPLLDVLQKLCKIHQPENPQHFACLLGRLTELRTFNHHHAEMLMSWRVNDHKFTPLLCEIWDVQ
Sequence of Aryl hydrocarbon receptor (Homo sapiens) (P35869 whole entry, looked up): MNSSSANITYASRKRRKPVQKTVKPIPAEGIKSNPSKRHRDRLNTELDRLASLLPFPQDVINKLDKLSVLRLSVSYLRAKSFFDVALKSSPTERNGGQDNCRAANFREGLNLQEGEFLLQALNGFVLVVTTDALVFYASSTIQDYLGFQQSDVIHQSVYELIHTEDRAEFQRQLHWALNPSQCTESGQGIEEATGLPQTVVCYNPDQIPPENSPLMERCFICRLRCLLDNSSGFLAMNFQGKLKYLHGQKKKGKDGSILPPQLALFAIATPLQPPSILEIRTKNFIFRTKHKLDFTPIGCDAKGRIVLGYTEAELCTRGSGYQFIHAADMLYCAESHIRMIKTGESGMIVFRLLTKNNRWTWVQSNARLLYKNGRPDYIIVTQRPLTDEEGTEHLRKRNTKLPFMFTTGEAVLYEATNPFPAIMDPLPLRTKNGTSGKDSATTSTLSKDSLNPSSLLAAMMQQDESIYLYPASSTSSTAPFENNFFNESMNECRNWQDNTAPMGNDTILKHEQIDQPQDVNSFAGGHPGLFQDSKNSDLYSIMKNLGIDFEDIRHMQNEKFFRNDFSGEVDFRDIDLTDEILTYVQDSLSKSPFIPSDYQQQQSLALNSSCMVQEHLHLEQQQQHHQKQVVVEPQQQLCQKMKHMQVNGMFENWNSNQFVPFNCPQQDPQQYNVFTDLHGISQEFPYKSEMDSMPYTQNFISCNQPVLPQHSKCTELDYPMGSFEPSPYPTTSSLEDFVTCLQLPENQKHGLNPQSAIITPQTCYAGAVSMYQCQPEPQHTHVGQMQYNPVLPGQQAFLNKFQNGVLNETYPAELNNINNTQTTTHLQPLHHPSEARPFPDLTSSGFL
Sequence of Peroxisome proliferator-activated receptor gamma (Homo sapiens) (P37231 whole entry, looked up): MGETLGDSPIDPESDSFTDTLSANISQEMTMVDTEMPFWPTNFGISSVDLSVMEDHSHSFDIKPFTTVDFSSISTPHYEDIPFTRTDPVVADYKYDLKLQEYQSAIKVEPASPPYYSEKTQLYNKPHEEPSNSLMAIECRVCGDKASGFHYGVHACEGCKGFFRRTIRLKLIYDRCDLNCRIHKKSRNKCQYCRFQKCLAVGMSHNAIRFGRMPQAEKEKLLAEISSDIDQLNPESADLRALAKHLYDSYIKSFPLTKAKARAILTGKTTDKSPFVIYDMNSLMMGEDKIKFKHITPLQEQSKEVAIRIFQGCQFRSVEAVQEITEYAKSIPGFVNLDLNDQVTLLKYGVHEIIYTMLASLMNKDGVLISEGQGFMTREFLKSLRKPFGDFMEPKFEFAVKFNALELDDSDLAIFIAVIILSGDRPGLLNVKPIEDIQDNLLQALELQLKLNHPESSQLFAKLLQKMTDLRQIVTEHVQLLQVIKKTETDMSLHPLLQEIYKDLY

Turning to `NC(=O)OCC(COC(N)=O)c1ccccc1`, the Potency entry in [1], in experiment [2], in experiment [3], in experiment [4], in experiment [5] and in [8] was “inactive” throughout. The Potency entry in [10] and in experiment [11] was “inactive” each time. Further, the result in experiment [6], in experiment [7], in experiment [9] and in experiment [12] was inactive.
In the case of `CC1=NN(c2ccccc2)C(=O)C1`, the Potency entry in experiment [1], in [3], in [13], in experiment [4], in experiment [14] and in experiment [5] was “inactive” in each case. Also, the Potency entry in experiment [8], in experiment [10], in experiment [16] and in experiment [11] was “inactive” throughout. The call in [6], in [7], in experiment [9], in experiment [15], in experiment [17] and in experiment [12] was inactive.
Take `C[C@]12C=CC(=O)C=C1CC[C@@H]1[C@@H]2C(=O)C[C@@]2(C)[C@H]1CC[C@]2(O)C(=O)CO`: the Potency entry in [2], in [3], in [13], in experiment [18], in experiment [4] and in [14] was “inactive” in each case. Moreover, the Potency entry in experiment [5], in experiment [8], in experiment [10], in experiment [11] and in experiment [20] was “inactive” each time. The molecule was classed as inactive in [6], in experiment [7], in experiment [12] and in experiment [19].
`O=C(OCc1ccccc1)c1ccccc1`: the Potency entry in experiment [1], in [3], in experiment [13], in experiment [18], in [4] and in [14] was “inactive” throughout. For the same molecule, the Potency entry in experiment [5], in experiment [8], in experiment [10], in experiment [16], in experiment [11] and in experiment [20] was “inactive” each time. In addition, the molecule was called inactive in [6], in experiment [7], in [9], in experiment [15], in [17] and in [12]. In addition, the molecule was classed as inactive in [19].
Consider `O=C(O)CN(CC(=O)O)CC(=O)O`, for which the Potency result in [1], in experiment [3], in [13], in [18], in experiment [4] and in experiment [5] was “inactive” each time. The Potency entry in experiment [8], in experiment [10], in [16], in experiment [11] and in [20] was “inactive” throughout. Also, the Potency in experiment [14] was 55.3 µM (active) and inactive. For the same molecule, the call in [6], in experiment [7], in experiment [9], in [17], in experiment [12] and in experiment [19] was inactive.
As for `C[C@]12C[C@H](O)[C@H]3[C@@H](CCC4=CC(=O)CC[C@@]43C)[C@@H]1CC[C@@H]2C(=O)CO`, the Potency result in experiment [1], in [2], in experiment [3], in [13], in experiment [4] and in [14] was “inactive” each time. Moreover, the Potency result in experiment [5], in experiment [8], in experiment [10], in experiment [16] and in [11] was “inactive” throughout. In addition, the result in experiment [6], in [7], in experiment [9], in experiment [17] and in [12] was inactive.
As for `CCn1cc(C(=O)O)c(=O)c2ccc(C)nc21`, the Potency result in experiment [1], in [3], in [13], in experiment [18], in [4] and in experiment [14] was “inactive” in each case. Besides, the Potency result in [5], in experiment [8], in [10], in experiment [16], in experiment [11] and in experiment [20] was “inactive” throughout. The result in experiment [6], in experiment [7], in experiment [9], in [17], in experiment [12] and in [19] was inactive.
